HT1080 IDH1KD tx: qHTS for induction of synthetic lethality in tumor cells producing 2HG: qHTS for the HT-1080-IDH1KD cell line; HT-1080 IDH1 knockdown viability, ATP luminescence, 48 h; Potency, µM (series often up to 46.1 µM), without a hit: at the top dose activity, negative = toxicity, hits mostly cytotoxic; 360,000 compounds, 2% hits;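 note: 0% = DMSO wells and -100% = cell-free medium wells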
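Cytotoxicity counter-line: IDH1KD HT-1080, 48 h, CellTiter-Glo. Curves classed by r2, magnitude and activity.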
S2 tox: Viability Counterscreen for Primary qHTS for Inhibitors of ATXN expression; S2 cells (HEK-293 line with an ATXN2-luciferase reporter) viability, CellTiter-Fluor protease fluorescence, 24 h; Potency, µM (highest dose often 56.7 µM), usual class: cytotoxic; 400,000 compounds, 0.49% hits; note: nearly all actives have a fitted effect of over 40% in size
KB-V1 cytotox: qHTS assay for MDR1-selective chemotherapeutics: Primary screen using the drug-selected MDR subline cells KB-V1; 400,000 compounds, 3.4% hits; AID 1347076, 2019; KB-V1 MDR cells viability, CellTiter-Glo, 72 h; Potency, µM (highest dose often 46.1 µM), actives largely listed as cytotoxic; note: % is set by controls: 0 for no effect and ±100 for the full control effect; nearly all actives have a fitted effect of over 60% in size
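Luminescent ATP read-out (CellTiter-Glo, 10 min) measures survival of drug-selected KB-V1 MDR cells after 72 h, 37 degrees C compound exposure. Medium: phenol-red-free DMEM, 10% FBS. Values from fitted concentration-response curves.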
ATXN2 expr inh: Primary qHTS for Inhibitors of ATXN expression; HEK-293 ATXN2-luciferase reporter, luminescence, 24 h; Potency, µM (series often up to 57 µM), without a hit: top-dose activity change, negative = inhibition, most hits filed as inhibitors; 360,000 compounds, 0.72% hits; note: % is set by controls: 0 for no effect and ±100 for the full control effect; nearly all actives have a fitted effect of over 55% in size
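ATXN2-luciferase reporter cells (luciferase flanked by upstream and downstream ATXN2 gene portions) were treated 24 h at 37 °C with compounds at up to 57 uM. SteadyGlo luminescence gave expression; GF-AFC fluorescence gave viability.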
HT1080NT lethal: qHTS for induction of synthetic lethality in tumor cells producing 2HG: qHTS for the HT-1080-NT fibrosarcoma cell line | HT-1080-NT fibrosarcoma viability, CellTiter-Glo ATP luminescence, 48 h | Potency, µM (highest dose often 46.1 µM), inactives show at the highest dose activity, negative = less viability, usual class: cytotoxic | 360,000 compounds, 1.6% hits;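 note: NT is the 2HG producing partner of a matched IDH1 knockdown line; 0% = DMSO-treated cells and -100% = media-only wells without cells; nearly all actives have a fitted effect of over 55% in size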
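Luminescent CellTiter-Glo readout after 48 hours of compound exposure at 37 degrees C defined viability of HT-1080-NT cells. Activity was normalized to DMSO wells and cell-free media wells; concentration-response curves were fitted and assigned curve classes.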
KB-3-1 tox: qHTS assay for MDR1-selective chemotherapeutics: Primary screen using the parental adenocarcinoma cell KB-3-1; KB-3-1 viability, CellTiter-Glo ATP luminescence, 72 h; Potency, µM (series often up to 46.1 µM), most hits filed as cytotoxic; 400,000 compounds, 1.4% hits; AID 1347075, 2019; note: % is set by controls: 0 for no effect and ±100 for the full control effect; nearly all actives have a fitted effect of over 60% in size
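KB-3-1 parental drug-naive adenocarcinoma cells in DMEM/10% FBS, incubated 72 h at 37 C with pin-transferred compounds across a concentration series. Viability by CellTiter-Glo luminescence; concentration-response curves fitted after normalization.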
* hit, by the source's call; i = inactive; ? = inconclusive; · = not tested or not shown; ! = not confirmed by another sample; [ ] = remark or other dose. Only some compounds are listed: those with a hit (about 6.2% of all), similar ones and a draw of the others. Calls come from the whole dose curve; as a rule, active = well fitted curve in the direction sought with a large enough effect; inconclusive = small, poorly fitted or top-dose-only effect, or another doubt; inactive = no such curve, though single readings can be large; an effect the other way counts as inactive or inconclusive. Potency is the fitted concentration of half-maximal effect.

SMILES	HT1080 IDH1KD tx	S2 tox	KB-V1 cytotox	ATXN2 expr inh	HT1080NT lethal	KB-3-1 tox
O=CNc1c(Br)cc2c(c1Br)Cc1cc(Br)ccc1-2	0.2%	i	i	1.5%	1.5%	i
O=C(Sc1ccc(Cl)cc1)c1ccccn1	23.1µM*	i	i	-6.9%	?	i
CC1(C)NC(=O)N(CCCCOc2ccc3ccccc3c2Cl)C1=O	10µM*	i	20.6µM*	73.4%	?	?
CC(NC(=O)c1ccco1)c1nnc2n1CCN(Cc1ccc(N3CCCC3)cc1)CC2 (configuration not stated)	·	i	·	·	·	·
Cc1cc(NC(c2ccc(Cl)cc2)c2ccc3cccnc3c2O)no1 (configuration not stated)	?	?	?	3.16µM*	?	?
CC(C)CNC(=O)c1[nH]c(C(F)(F)F)nc1-c1ccccc1	-2.9%	i	?	-0.3%	-3.5%	i
CC(=O)c1ccc(NC(=O)C(C)O/N=C(\N)c2ccccc2)cc1 (configuration not stated)	-6.6%	i	23.1µM*	-0.6%	4.5%	i
Clc1ccc(CN(CC2CCCO2)C(c2cccs2)c2nnnn2C2CCCC2)cc1 (configuration not stated)	-12.7%	i	20.6µM*	?	-17.2%	?
COc1ccccc1NC(=O)N1CCC(c2nc3cc(C)c(C)cc3[nH]2)CC1	5.8µM*	i	9.2µM*	-1.7%	5.8µM*	1.64µM*
CC(C)N1CCC(N2CCN(Cc3ccc(-c4ccc(Cl)cc4)o3)CC2CCO)CC1 (configuration not stated)	20.6µM*	i	i	-5.0%	16.4µM*	?
CC(=Nc1ccccc1)C1=C(O)C(Cc2ccc(F)cc2)NC1=O (configuration not stated)	2.59µM*	?	?	·	2.59µM*	1.84µM*
COc1cccc(-c2nn(C)c3sc(C(=O)Nc4ccc5c(c4)OCCO5)cc23)c1	-27.5%	i	18.4µM*	43.6%	-19.7%	i
COc1ccc(-c2ccc(CCC(=O)O)n2-c2ccccc2O)cc1	?	?	i	5.7%	?	?
O=C(N/N=C/c1c[nH]c2ccccc12)c1cc(-c2cccc3ccccc23)n[nH]1	8.2µM*	i	i	-3.6%	?	?
O=C(Cc1cccs1)N(Cc1cccs1)C1(C(=O)NC2CCCC2)CCCCC1	2.3%	i	8.2µM*	-29.0%	4.3%	?
COc1cc2c(C(=O)N3CCN(c4ccccc4C)CC3)c(C)oc2cc1Br	12.1%	i	5.8µM*	2.0%	4.9%	?
Cc1ccc(/C=N/NC(=O)CCCOc2ccc(Cl)cc2Cl)cc1	14.6µM*	?	?	-34.2%	14.6µM*	?
COc1ccc(-c2cn3c(C)c(C(=O)NC(C)(C)C)sc3n2)cc1	-9.6%	?	i	6.4%	2.3%	i
CC(=O)Nc1cn(-c2ccccc2)nc1-c1ccccc1	5.9%	i	i	-19.0%[11.3 µM]	19.9%	i
COc1cccc(CNC(=O)Nc2cc(C(=O)NCc3cccc(F)c3)ccc2N2CCCC2)c1	·	?	i	?	·	?
Cc1c(C(=O)NCc2cccc([N+](=O)[O-])c2)sc(=O)n1Cc1ccc(C(C)C)cc1	-8.4%	i	9.2µM*	3.1%	-7.9%	?
COc1cccc(NC(=O)CN(C)C(=O)c2ccc3ccccc3c2)c1	-4.3%	i	20.6µM*	3.8%	4.2%	i
COc1ccc(C)cc1N/C(N)=N/c1nc(C)cc(C)n1	-19.9%	i	?	-26.3%	0.0%	i
COc1cc(=O)n2c(c1C(=O)N(C)Cc1nccs1)CCN(Cc1c(F)ccc(F)c1F)CC2	·	i	·	·	·	·
OCCn1cc(-c2cnc3nnn(Cc4ccc5ncccc5c4)c3n2)cn1	·	·	·	-11.1%	·	·
SMILES	HT1080 IDH1KD tx	S2 tox	KB-V1 cytotox	ATXN2 expr inh	HT1080NT lethal	KB-3-1 tox
CCN(Cc1ccncc1)Cc1ccc2c(c1)CN(C(=O)c1ccc(OC)cc1)CCO2	·	i	·	·	·	·
Cc1ccc(NC(=O)C2(C)CCN2C(=O)Cc2ccc(C(C)(C)C)cc2)cc1C (configuration not stated)	?	?	i	-30.3%	18.4µM*	i
CC(C)(C)OC(=O)N1CCC(c2c(C(=O)NCCN3CCOCC3)cnn2-c2cccc(Cl)c2)CC1	·	·	i	·	·	i
C[C@H](NCc1ccc2c(c1)nc(NC(=O)c1ccc(-c3cn[nH]c3)s1)n2CCc1ccccc1)C(C)(C)C	·	·	·	1.93µM*	·	·
COCCCN1C(=O)C(CC(=O)NC(c2ccccc2)c2ccccc2)CC(C(=O)N2CCCCCC2)=C1C (configuration not stated)	1.3%	i	?	3.4%	16.9%	i
Cc1ccc(/C=N/n2c(-c3ccccc3)csc2=S)cc1	·	i	·	-1.3%	·	·
CCN(CCCNC(=O)CC(C(=O)N1CCc2ccccc21)n1ccnc1)c1cccc(C)c1 (configuration not stated)	?	i	11.6µM*	-0.2%	-2.2%	i
COc1ccccc1-c1sc2ccccc2c1-c1ccc(OCCN2CCCCC2)cc1	?	·	i	-7.2%	?	i
Cc1cc(NC(=O)CCCN2C(=O)/C(=C/c3ccccc3Cl)SC2=S)no1	-2.4%	i	20.6µM*	?	1.1%	?
N=c1n(CCN2CCCC2)c2ccccc2n1CC(O)c1ccco1 (configuration not stated)	6.1%	?	i	-11.5%	-1.9%	i
COc1ccc(C2c3ccc4ccccc4c3Oc3ncn(Cc4ccco4)c(=N)c32)cc1OC (configuration not stated)	20.6µM*	i	?	-33.2%	20.6µM*	?
CCOC(=O)c1sc(NC(=O)c2cc(-c3ccccc3C)nc3ccccc23)c(C#N)c1C	?	?	?	0.0%	?	8.2µM*
COc1ccc(OC)c(NC(=O)CCn2cccn2)c1	·	i	i	8.5%	·	i
CCN(CC)CCSc1nc2c([nH]1)c(=S)n(C)c(=O)n2C	5.1%	i	i	7.7%	7.0%	i
CCOC(=O)CCC(=O)O[C@H]1[C@H](O[C@@H]2[C@@H](C)[C@H](O[C@H]3C[C@@](C)(OC)[C@@H](O)[C@H](C)O3)[C@@H](C)C(=O)O[C@H](CC)[C@@](C)(O)[C@H](O)[C@@H](C)C(=O)[C@H](C)C[C@@]2(C)O)O[C@H](C)C[C@@H]1N(C)C	12.0%	i	i	2.8%	-22.7%	i
COc1cc(SC)ccc1C(=O)N1CCN(c2ccccc2OC)CC1	8.2µM*	i	16.4µM*	-28.4%	9.2µM*	6.51µM*

Bioassay records deposited in PubChem by National Center for Advancing Translational Sciences (NCATS).
